# AmpC no deterg: blocks E. coli AmpC beta-lactamase in detergent-free assay; AmpC nitrocefin hydrolysis, absorbance 480 nm, 0.0001% Triton; P00811; AID 485341; 330,000 compounds, 0.52% hits; Potency, µM (titrated, usually from 57.1 µM), for the others: top-dose activity change, negative = inhibition, hits mostly inhibitors;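 further: potency means the concentration at half of the fitted maximal effect; plate controls were no compound for no effect and no enzyme for full effect; nearly all actives have a fitted effect of over 20% in size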
# Target sequence (P00811 whole entry, looked up): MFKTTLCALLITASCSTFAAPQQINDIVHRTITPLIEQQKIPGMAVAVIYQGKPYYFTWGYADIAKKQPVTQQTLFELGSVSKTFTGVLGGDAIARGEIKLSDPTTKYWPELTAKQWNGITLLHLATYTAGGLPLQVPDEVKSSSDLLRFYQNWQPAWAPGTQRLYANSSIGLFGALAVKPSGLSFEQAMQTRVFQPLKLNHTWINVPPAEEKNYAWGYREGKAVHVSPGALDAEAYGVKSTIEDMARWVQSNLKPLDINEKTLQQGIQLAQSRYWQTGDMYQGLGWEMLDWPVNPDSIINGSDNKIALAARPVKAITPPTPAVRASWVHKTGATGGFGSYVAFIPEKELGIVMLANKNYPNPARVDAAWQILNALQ
#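 20 mM phosphate pH 7.0 + 0.01% (detergent screen) or 0.0001% Triton X-100; 5.3 nM AmpC reagent; cpd preinc 15 min RT; nitrocefin (800 uM stock) to start; A480 q20 s × 4 min; Activity was normalised to no-enzyme and no-compound control wells.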
# Shiga inhibitor: Shiga toxin inhibition; Vero cells, Shiga toxin protein synthesis inhibition reporter; inhibition, % at 38.7 µM; 290,000 compounds, 9.2% hits; in the data active means inhibition mostly above about 28%, no sharp cut-off; inactive means mostly below about 43%; further: 0% is about no effect
# Cycloheximide cs: counter-screen for Shiga toxin inhibitors: cycloheximide protein synthesis inhibition; 300,000 compounds, 12% hits; cell reporter, cycloheximide protein synthesis inhibition counterscreen; max response, %; in the data active means max response mostly above about 13%, no sharp cut-off; inactive means mostly below about 14%; further: read at 38.3 µM for the half of the compounds with a filed dose; 0% is about no effect
# AmpC detergent: blocks E. coli AmpC beta-lactamase in detergent assay | P00811 | AmpC hydrolysis of nitrocefin, absorbance 480 nm, 0.01% Triton | Potency, µM (series often up to 114 µM), for the others: at the highest dose activity change, negative = inhibition, actives largely listed as inhibitors | 370,000 compounds, 0.041% hits;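 further: potency means the concentration at half of the fitted maximal effect; 0% = no-compound wells and -100% = no-enzyme wells; nearly all actives have a fitted effect of over 25% in size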
#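 AmpC (5.3 nM in the dispensed reagent) in 20 mM phosphate pH 7.0 with 0.01% (detergent screen) or 0.0001% Triton X-100 was preincubated with compounds for 15 min at room temperature. Nitrocefin was then added from an 800 uM solution, and hydrolysis was followed at 480 nm.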
# AMA1 RON2 block: disrupts binding of P. falciparum AMA1 to RON2; 360,000 compounds, 0.2% hits; Potency, µM (series often up to 58.2 µM), for the others: top-dose activity change, negative = inhibition, actives largely listed as inhibitors; AID 720542; AlphaScreen AMA1-biotinylated RON2 peptide binding;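 further: potency means the concentration at half of the fitted maximal effect; 0% = vehicle wells and -100% = peptide control; nearly all actives have a fitted effect of over 45% in size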
#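 AMA1 (3D7) with his tag at 25 nM final met compounds first, then biotinylated RON2 peptide at 25 nM; detection used donor plus acceptor beads, 10 µg/mL apiece, read by AlphaScreen after 30 min at room temperature.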
# SARS PLpro yeast: SARS-CoV PLP inhibition in yeast | S. cerevisiae expressing SARS-CoV PLpro, growth rescue | Potency, µM (doses to about 32.9 µM), inactives show top-dose activity, positive = growth rescue, usual class: activators | 330,000 compounds, 0.19% hits | AID 485353; calls by dose curve; further: potency means the concentration at half of the fitted maximal effect; 0% is about no effect; nearly all actives have a fitted effect of over 55% in size
# * hit, by the source's call; ? = inconclusive; . = no result shown; [ ] = remark or other dose. The entries come from a sample that favours hits as a whole. Unless noted, the call rests on the fitted dose curve; in most records, active means well fitted curve in the direction sought with a large enough effect; inconclusive means small, poorly fitted or top-dose-only effect, or another doubt; inactive means no such curve, though single readings can be large; an effect the other way counts as inactive or inconclusive.
SMILES,AmpC no deterg,Shiga inhibitor,Cycloheximide cs,AmpC detergent,AMA1 RON2 block,SARS PLpro yeast
CCOc1ccccc1N1CCN(c2nc(N)c(C#N)c(CC#N)c2C#N)CC1,-26.4%,24.2,-0.6,-7.1%,-10.3%,5.2%
CCS(=O)(=O)N1N=C(c2cccc(NS(C)(=O)=O)c2)CC1c1ccc(C)cc1 (stereo not given),14.7%,31.1,27.5*,-4.0%,4.2%,1.1%
COC(=O)Cc1ccc(NC(=S)N2CCCC(C)C2)cc1 (stereo not given),-26.6%,11.0,40.6*,3.1%,-12.2%,14.1%
COc1cc2ncnc(Nc3ccc4c(c3)OCO4)c2cc1OC,-19.6%,20.4,4.8,-10.0%,-5.4%,-1.7%
CCc1ccc(OCc2nc(-c3ccc(OC)c(OC)c3)no2)c(Br)c1,.,.,.,14.6%,.,.
Cc1ccc(C(=O)Nc2cc3[nH]c(=O)oc3cc2C)cc1,-12.5%,24.5*,10.6,-3.2%,-2.2%,-0.7%
O=C(O)C1C2CC2CN1C(=O)c1ccc(Cl)cc1 (stereo not given),-5.1%,-10.0,9.1,0.1%,-0.9%,0.3%
Cc1ccc(C=C2C=C(c3ccccc3)OC2=O)cc1,.,.,.,.,-10.0%,.
O=C(N/N=C/C1CC=CCC1)c1ccccc1O (stereo not given),-14.4%,39.4*,28.9*,?,-6.7%,-3.7%
COc1cc(SC)ccc1C(=O)NCc1ccccc1,-5.2%,36.3*,26.0*,?,-1.3%,11.1%
Cc1cc(C)cc(NS(=O)(=O)c2ccc3[nH]cc(C(=O)NCCc4ccccc4)c(=O)c3c2)c1,.,.,.,-0.8%,.,.
Cc1ccc(NC(=O)OCc2cc(-c3ccccc3)on2)cc1,-36.9%,74.9*,37.6*,2.1%,-0.5%,-1.5%
CC(=O)N1CCC(C(=O)c2ccc(Cl)cc2)CC1,-3.2%,-20.6,-1.3,-11.5%,4.2%,-5.8%
O=C1Nc2ccccc2/C1=C/c1cnc(-c2ccccc2)[nH]1,-31.2%,53.4*,59.4*,-4.5%,-18.5%,-1.5%
CC(C)(C)NC(=O)c1c(F)c(F)c(F)c(F)c1F,-6.5%,-5.0,-3.6,-3.0%,-18.4%,-14.1%
Cc1ccc(C(=O)NC(=S)NCC2CCCO2)cc1Br (stereo not given),-25.7%,78.1*,52.4*,-9.7%,-3.9%,2.6%
Cc1ccc(C)c(N2CCN(S(=O)(=O)c3csc(C(N)=O)c3)CC2)c1,-24.7%,0.8,11.8,4.0%,-0.6%,-4.9%
Cc1ccc(C(=O)/C=C/c2cc(C#N)n(C)c2C)cc1,-5.5%,80.0*,35.4*,-2.3%,?,-3.8%
[O-]/[N+](=C\c1ccncc1)c1ccc(Br)cc1,-1.3%,39.4,17.4*,-9.8%,-4.8%,-3.9%
Cc1cccc(-n2ncc3c(NCCOCCO)ncnc32)c1,.,.,.,1.5%,.,.
CC(=O)c1ccc(NC(=S)N2CCCC(CO)C2)cc1 (stereo not given),-21.2%,51.3*,38.3*,?,-13.5%,3.1%
O=C1Nc2ccccc2/C1=C/c1cccnc1,-10.8%,-8.9,-0.9,0.7%,6.5%,-17.0%
Cc1ccc(CNC(=O)[C@]2(C)CCC[C@@]3(C)C4CC[C@@]5(C)C[C@]4(CCC32)CC5=O)cc1 (stereo not given in full),3.1%,.,.,.,-1.3%,7.4%
N#C/C(=C\c1ccc(OCCN2CCOCC2)cc1)C(=O)Nc1ccccc1,23.1%,17.0,19.8*,?,3.6%,19.0%
CCN1CCN(C(=O)CSc2cc(=O)n(CC)c3ccccc23)CC1,-10.4%,5.4,2.2,4.1%,4.1%,-14.2%
SMILES,AmpC no deterg,Shiga inhibitor,Cycloheximide cs,AmpC detergent,AMA1 RON2 block,SARS PLpro yeast
CC(=O)c1cc(C(=O)N2CCc3c([nH]c4ccccc34)C2CC(C)C)[nH]n1 (stereo not given),0.0%,11.0,-0.9,-5.2%,7.6%,-0.3%
CCOc1cc(N2CCOCC2)c(OCC)cc1NC(=O)CN1CCCC(C)C1 (stereo not given),147.3%,-5.6,14.8*,-0.7%,-19.1%,-7.0%
Cc1cc(C)c2nc(NC(=O)[C@@H](NC(=O)c3cccc(S(=O)(=O)N4CCOCC4)c3)C(C)C)sc2c1,47.0%,64.1*,31.8*,-12.5%,5.0%,1.3%
Cc1ccc(CS(=O)(=O)Cc2ccc(C(=O)NCCCN3CCOCC3)o2)cc1,-9.5%,-3.3,6.2,-14.8%,-0.7%,-5.0%
Clc1ccc(OCc2nc(-c3ccncc3)no2)c(Cl)c1,29.8%,122.0*,63.6*,2.6%,7.6%,-22.5%
O=C(/C=C/c1ccccc1)c1ccccn1,-30.5%,83.8*,38.1*,-4.0%,7.3%,-7.6%
Cc1cc(C(=O)CSc2nnc(N)s2)c(C)n1Cc1cccs1,-19.1%,83.0*,57.4*,4.6%,0.1%,2.6%
CC(=O)Nc1ccc(S(=O)(=O)NCCSc2ccccn2)cc1,-19.4%,-16.4,-0.6,1.6%,10.6%,-0.7%
NC1=NC2(CCCCCC2)n2c(nc3ccccc32)N1,-43.0%,-4.9,4.5,-2.7%,-0.4%,0.6%
CCOC(=O)C1CCCN(C2CC(=O)N(c3ccc(N4C(=O)CC(N5CCCC(C(=O)OCC)C5)C4=O)cc3)C2=O)C1 (stereo not given),-6.4%[2.29 µM],-12.0,-4.0,2.7%,-1.9%,1.3%
CC1CCN(c2ccc(C(=O)NCc3cccs3)cn2)CC1,-8.0%,77.6,51.7*,0.4%,3.2%,-12.8%
Cc1ccc(/C=C/C(=O)c2ccccc(=O)c2O)c(C)c1,?,30.5*,19.7,?,59.3%,?
CCn1c(/C=C/c2c[nH]c3ccccc23)nc2ccccc2c1=O,0.2%,50.2*,40.9*,4.5%,12.6%,-0.6%
COc1ccc(-n2nc(C(=O)NCC(=O)N3CC(C)CC(C)C3)c3ccccc3c2=O)cc1 (stereo not given),42.7%,-3.9,-0.3,-11.3%,14.8%,-2.1%
Cc1ccc(NC(=O)CCS(=O)(=O)c2cc3c(cc2Cl)NC(=O)CO3)cc1,-26.6%,-3.7,-3.4,-0.6%,-4.2%,0.4%
Cc1ccn2cc(CSc3ccccc3N)nc2c1,-13.0%,105.0*,46.1*,-6.5%,-15.8%,-0.7%
COc1cc(/C=C(\C#N)C(=O)Nc2cccc(C(=O)O)c2)ccc1OCc1ccc(Cl)cc1,-29.5%,107.2*,52.4*,1.7%,0.0%,-0.6%
O=C(NCc1cn2ccccc2n1)c1ccccc1,-6.2%,21.1,9.6,?,-9.8%,-1.4%
